Inconclusive results are not listed. A call without a number means that no potency is given here. Activity calls are given as the source filed them. The call rests on the fitted dose curve; in most records, active means well fitted curve in the direction sought with a large enough effect; inconclusive means small, poorly fitted or top-dose-only effect, or another doubt; inactive means no such curve, though single readings can be large; an effect the other way counts as inactive or inconclusive.
Legend:
[1] = Cell Viability - LYMP2-003 (AID 965);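 further: cells exposed to compounds for 24 h before reading; nearly all actives have a fitted effect of over 50% in size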
How it was run: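 CellTiter-Glo luminescence (cellular ATP) after 24 h compound exposure at 37 C in complete medium; 2500 cells/well, 5 h settling beforehand. Concentration-response fitted to standard Hill equation for AC50. Tetraoctylammonium bromide served as positive control.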

[2] = Cell Viability - LYMP2-004 (AID 966); further: nearly all actives have a fitted effect of over 65% in size
How it was run: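 AC50 values come from Hill modelling of concentration-dependent loss of intracellular ATP, measured by CellTiter-Glo luminescence. Human LYMP2-004 lymphoblastoid cells (2500/well) were exposed to compound for 24 h at 37 C.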

[3] = Cell Viability - LYMP2-005 (AID 967)
How it was run: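 Steps: seed 2500 LYMP2-005 cells/well, incubate 5 h at 37 C, add compound, incubate 24 h at 37 C, add CellTiter-Glo, wait 30 min at RT, read luminescence. Concentration-response data fitted to Hill equation for AC50.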

[4] = Cell Viability - LYMP2-009 (AID 968); further: nearly all actives have a fitted effect of over 55% in size
[5] = Cell Viability - LYMP2-011 (AID 969); further: nearly all actives have a fitted effect of over 60% in size
How it was run: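 Cytotoxicity qHTS with ATP content as read-out: lymphoblastoid cells (2500/well) exposed to compound for 24 h at 37 C, then luciferase luminescence measured. Concentration-response data fitted with the standard Hill equation to give AC50.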

[6] = Cell Viability - LYMP2-013 (AID 970); further: nearly all actives have a fitted effect of over 55% in size
How it was run: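 qHTS cytotoxicity: ATP-dependent luminescence (CellTiter-Glo, 30 min room temperature) read after 24 h compound exposure at 37 C of 2500 LYMP2-013 lymphoblastoid cells per well. Concentration-response fitted with Hill equation to give AC50.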

[7] = Cell Viability - LYMP2-015 (AID 971); further: nearly all actives have a fitted effect of over 55% in size
How it was run: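 Cytotoxicity readout: decrease in intracellular ATP (CellTiter-Glo luminescence) in 2500 LYMP2-015 lymphoblastoid cells/well after 24 h compound exposure at 37 C. Concentration-response data fitted with the standard Hill equation to give AC50.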

[8] = Cell Viability - LYMP2-017 (AID 972); further: nearly all actives have a fitted effect of over 55% in size
How it was run: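 CellTiter-Glo luminescence (cellular ATP, 30 min RT) measured cytotoxicity after 24 hr compound treatment at 37 C. Cells were a human lymphoblastoid line, LYMP2-017, plated at 2500/well and incubated 5 hr first; concentration-response fitted with Hill equation for AC50.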

[9] = Cell Viability - LYMP2-019 (AID 973); further: nearly all actives have a fitted effect of over 55% in size
How it was run: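 AC50 values come from Hill-equation fits of luminescent intracellular ATP (CellTiter-Glo, 30 min, room temperature) following 24 h compound exposure at 37 C. Cells: LYMP2-019 lymphoblastoid line, 2500 per well, in complete culture medium.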

[10] = Cell Viability - LYMP2-021 (AID 974); further: nearly all actives have a fitted effect of over 55% in size
How it was run: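 AC50 values come from Hill-equation fits to CellTiter-Glo luminescence (ATP content), read after 24 hour compound exposure at 37 C of 2500 LYMP2-021 lymphoblastoid cells/well; tetraoctylammonium bromide as positive control.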

[11] = Cell Viability - LYMP2-023 (AID 975); further: nearly all actives have a fitted effect of over 55% in size
How it was run: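 Intracellular ATP, read by CellTiter-Glo luminescence, reports viability after 24 hr compound exposure at 37 C. 2500 lymphoblastoid cells/well (LYMP2-023) seeded 5 hr beforehand; Hill fits give AC50; positive control tetraoctylammonium bromide.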

[12] = Cell Viability - LYMP2-025 (AID 976)
How it was run: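 Cytotoxicity read as loss of intracellular ATP (luciferase luminescence) after 24 h compound treatment at 37 C. Uses LYMP2-025 lymphoblastoid cells in 1536-well format; Hill-equation modelling gives AC50; tetraoctylammonium bromide as positive control.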

[13] = Cell Viability - LYMP2-002 (AID 977)
How it was run: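 Human lymphoblastoid cells (2500/well) in complete medium were preincubated 5 hr at 37 C, then exposed to compounds for 24 hr at 37 C. Intracellular ATP was read by CellTiter-Glo luminescence; AC50 came from Hill-equation concentration-response fits.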

[14] = Cell Viability - LYMP2-006 (AID 978); further: nearly all actives have a fitted effect of over 60% in size
How it was run: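 qHTS, 1536-well; 2500 cells/well, 5 hr 37 C; cpd 24 hr 37 C; CellTiter-Glo 30 min RT; luminescence. Tetraoctylammonium bromide pos. ctrl. AC50 via Hill eqn.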

[15] = Cell Viability - LYMP2-008 (AID 980); further: nearly all actives have a fitted effect of over 60% in size
How it was run: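 Cytotoxicity determined from ATP-dependent luciferase luminescence (CellTiter-Glo) following 24 h compound exposure of human lymphoblastoid LYMP2-008 cells at 37 C. Concentration-response data fitted to the Hill equation to give AC50.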

[16] = Cell Viability - LYMP2-010 (AID 981); further: nearly all actives have a fitted effect of over 55% in size
How it was run: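 CellTiter-Glo ATP luminescence measured cytotoxicity after 24 h compound exposure at 37 C. LYMP2-010 cells were seeded at 2500/well, with tetraoctylammonium bromide as control; concentration-response curves gave AC50 values by the Hill equation.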

[17] = Cell Viability - LYMP2-012 (AID 982)
[18] = Cell Viability - LYMP2-014 (AID 983); further: nearly all actives have a fitted effect of over 50% in size
How it was run: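 Intracellular ATP loss, read by luciferase luminescence, measures acute cytotoxicity after 24 h compound exposure of lymphoblastoid LYMP2-014 cells (2500/well, 37 C). Concentration-response data fitted to the Hill equation for AC50.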

[19] = Cell Viability - LYMP2-016 (AID 984); further: nearly all actives have a fitted effect of over 55% in size
How it was run: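 qHTS, 1536-well: 2500 LYMP2-016 cells/well, 5 hr 37 C, compound added, 24 hr 37 C, CellTiter-Glo 30 min RT, luminescence. Tetraoctylammonium bromide positive control. AC50 via Hill fit.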

[20] = Cell Viability - LYMP2-022 (AID 987); further: nearly all actives have a fitted effect of over 55% in size
How it was run: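 Cytotoxicity read as decreased cellular ATP (CellTiter-Glo luminescence, 30 min room temperature) after 24 hours compound exposure of 2500 lymphoblastoid LYMP2-022 cells/well at 37 C. Concentration-response data fitted with standard Hill equation for AC50.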
Potency means the concentration at half of the fitted maximal effect.

Row | Compound | Potency [1] | Potency [2] | Potency [3] | Potency [4] | Potency [5] | Potency [6] | Potency [7] | Potency [8] | Potency [9] | Potency [10] | Potency [11] | Potency [12] | Potency [13] | Potency [14] | Potency [15] | Potency [16] | Potency [17] | Potency [18] | Potency [19] | Potency [20]
1 | N=C1C=CC(=C(c2ccc(N)cc2)c2ccc(N)cc2)C=C1 | 15.8 µM (active) | 12.6 µM (active) | 12.6 µM (active) | 7.94 µM (active) | 7.94 µM (active) | 12.6 µM (active) | 10 µM (active) | 12.6 µM (active) | 7.94 µM (active) | 7.94 µM (active) | 10 µM (active) | 10 µM (active) | 7.94 µM (active) | 10 µM (active) | 7.94 µM (active) | 7.94 µM (active) | 7.94 µM (active) | 7.94 µM (active) | 7.94 µM (active) | 3.16 µM (active)
2 | CC(CCC(=O)O)(c1ccc(O)cc1)c1ccc(O)cc1 | inactive | inactive | inactive | inactive | inactive | inactive | inactive | inactive | inactive | inactive | inactive | inactive | inactive | inactive | inactive | inactive | inactive | inactive | inactive | inactive

Reference: PubChem BioAssay (NCATS)
